# Measured values taken from PubChem BioAssay (NCATS).
# A number with no mark means an inactive call. Records with an inconclusive call do not appear. The source made the active and inactive calls. Unless noted, calls follow the shape of the dose curve; as a rule, active = well fitted curve in the direction sought with a large enough effect; inconclusive = small, poorly fitted or top-dose-only effect, or another doubt; inactive = no such curve, though single readings can be large; an effect the other way counts as inactive or inconclusive.
# Assays:
# [1] = target: Lysosomal acid glucosylceramidase (Homo sapiens) (UniProt P04062); assay: Glucocerebrosidase-p2 (AID 348; in the data active = potency below about 10 µM; also: potency is read from the fitted curve at half-maximal effect); details: purified GBA, blue fluorogenic substrate, 40 min
# Method in brief: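 Compounds titrated from 0.6 nM upwards against 0.2 nM enzyme in pH 5.9 citric acid/KH2PO4, taurocholate, tween-20; blue fluorogenic substrate 80 uM, 40 min room temperature, stopped and read Ex 365/Em 440 for AC50.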
# [2] = AP1 Signaling Pathway (AID 357; active = well fitted curve in either direction with a large enough effect, not every such curve was filed as active;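 also: ME-180 reporter cells stimulated with EGF at its EC50 level; % is scaled to controls: 0 for no effect and ±100 for the full control effect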); details: ME-180 AP-1-bla reporter, EGF-induced, beta-lactamase ratio, 5 h; at 7.69 µM (top of the series) unless noted
# Method in brief: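 Titration-series screen for positive or negative modulators of EC50 EGF-induced signaling in ME-180 cells carrying an AP-1-driven beta-lactamase reporter. After 5 hours at 37 degrees Celsius, CCF4 460nm/530nm emission ratio gave %Activity; AC50 values derived.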
# [3] = NFAT Signaling Pathway (AID 444; active = well fitted curve in either direction with a large enough effect, not every such curve was filed as active;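 also: carbachol stimulus at about its EC50 of 1 µM final; % is scaled to controls: 0 for no effect and ±100 for the full control effect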); details: Jurkat NFAT-bla M1, carbachol, beta-lactamase ratio, 5 h; at 7.69 µM (top of the series) unless noted
# Method in brief: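 Jurkat cells with NFAT-driven β-lactamase reporter and co-expressed M1 receptor, stimulated with carbachol (final 1 uM, ~EC50), compound titration, 5 h at 37 °C. CCF4 loaded 1 h at RT; 460/530 nm ratio gave %activity and AC50.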
# [4] = Stat Signaling Pathway (AID 446; active = well fitted curve in either direction with a large enough effect, not every such curve was filed as active;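 also: ME-180 cervical cancer cells given 40 pM IL-6 alongside compound; SIE-controlled beta-lactamase reporter measured as 460/530 nm FRET emission ratio; % is scaled to controls: 0 for no effect and ±100 for the full control effect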); details: ME-180 (cervical carcinoma) SIE beta-lactamase reporter, IL-6 stimulated, 5 h; series mostly up to 7.69 µM
# Method in brief: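 IL-6/STAT signaling read in ME-180 cells via an SIE beta-lactamase reporter. Stimulus was 40 pM IL-6 (its AC50) for 5 hrs, so both activation and inhibition register.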
# [5] = target: Glucocorticoid receptor (Homo sapiens) (UniProt P04150); assay: GR-GFP Redistribution (AID 450;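 active = compounds whose dose series gives a full or clear partial fitted curve of increased nuclear translocation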; also: potency is read from the fitted curve at half-maximal effect); details: U2OS GR-GFP nuclear translocation, laser cytometry, 2 h
# [6] = target: Glucocorticoid receptor (Homo sapiens) (UniProt P04150); assay: GR-EFC Redistribution (AID 451; calls by dose curve; also: potency is read from the fitted curve at half-maximal effect); details: CHO-K1 GR-EFC translocation, beta-gal luminescence, 2 h
# Method in brief: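 CHO-K1 cells expressing nuclear EA and GR-ED fragments of b-gal; compounds titrated up to 46 uM final, 2 h at 37 C. GR nuclear translocation read as complemented b-gal luminescence after 1 h RT detection.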
# [7] = target: Mitogen-activated protein kinase 10 (Mus musculus) (UniProt Q61831); assay: JNK3 AlphaScreen Assay (AID 530; active = well fitted curve in either direction with a large enough effect, not every such curve was filed as active;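 also: kinase came from lysate of stimulated human HepG2 cells; signal reports phosphorylation of biotinylated GST-cJun 1-79 at Ser73 with 10 µM ATP; % is scaled to controls: 0 for no effect and ±100 for the full control effect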); details: JNK3 lysate, c-Jun phosphorylation; series mostly up to 57.1 µM
# Method in brief: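 Pre-activated (IL-1β/TNFα) JNK3 in HepG2 lysates phosphorylates biotin-GST-cJun(1-79), 10 uM ATP; anti-phospho-cJun(Ser73) AlphaScreen read at room temperature, pH 7.6 Tris buffer. Compounds pre-incubated 15 min as titrations.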
# [8] = target: 3',5'-cyclic-AMP phosphodiesterase 4B (Homo sapiens) (UniProt Q07343); assay: qHTS Assay for Inhibitors of PDE-IV (AID 607; active = well fitted activation curve with a large enough effect in the main read-out, with a control signal flat, not every such curve was filed as active; also: % of control where 0% means no effect); details: HEK293 ACTOne CNG channel cells, membrane potential fluorescence; series mostly up to 22.9 µM
# Method in brief: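 Live HEK293 cells with a modified cyclic nucleotide-gated (CNG) channel report intracellular cAMP via membrane-potential dye fluorescence (ex 535/em 590 nm). Endogenous PDE-IV was targeted. Compounds were tested at up to 22.9 uM final; RO 20-1724 100 uM served as control.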
# [9] = target: Dual specificity protein kinase CLK4 (Homo sapiens) (UniProt Q9HAZ1); assay: qHTS Assay for Inhibitors of CDC-like Kinase 4 (Kinase-Glo Assay) (AID 1770); details: recombinant Clk4, Kinase-Glo ATP depletion luminescence; series mostly up to 66.7 µM; also: potency is read from the fitted curve at half-maximal effect; nearly all actives have a fitted effect of over 65% in size
# Method in brief: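 25 nM Clk4 with 100 uM RS repeat peptide and 1 uM ATP (final) in Tris pH7.5, 10 mM MgCl2, 4.5 h at room temperature. Remaining ATP measured by Kinase-Glo luciferase luminescence.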
# [10] = target: Ubiquitin carboxyl-terminal hydrolase 1 (Homo sapiens) (UniProt O94782); assay: Inhibitors of USP1/UAF1: Pilot qHTS (AID 504865); details: purified USP1/UAF1, Ub-rhodamine cleavage fluorescence; series mostly up to 54.9 µM;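 also: rhodamine fluorescence freed from ubiquitin-rhodamine substrate followed over time; top concentration of the series differs between compounds; % is scaled to controls: 0 for no effect and ±100 for the full control effect; nearly all actives have a fitted effect of over 35% in size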
# Method in brief: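 USP1/UAF1 complex at 1 nM preincubated 15 min at room temperature with compound, then Ub-Rho substrate added at 150 nM final. Fluorescence (480/540 nm) read kinetically in 50 mM HEPES pH 7.8, 0.5 mM EDTA, 1 mM TCEP, 0.1 mg/ml BSA, 0.01% Tween-20.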
# [11] = Cell Viability - BJ (AID 421; calls by dose curve;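 also: potency is read from the fitted curve at half-maximal effect; cells exposed to compound for 40 hours at 37 °C before readout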); details: BJ fibroblast viability, qHTS
# Method in brief: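 Quantitative HTS: ATP depletion in BJ cells after 40 hr compound exposure in complete culture medium, detected with CellTiter-Glo; AC50 from standard Hill fits.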
# [12] = target: Cytochrome P450 2C9 (Homo sapiens) (UniProt P11712); assay: qHTS Assay for Inhibitors and Substrates of Cytochrome P450 2C9 (AID 883); details: recombinant CYP2C9, luciferin-H luminescence, 60 min; series mostly up to 57.1 µM; also: % is scaled to controls: 0 for no effect and ±100 for the full control effect; nearly all actives have a fitted effect of over 60% in size
# Method in brief: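 10nM CYP2C9 + 100uM Luciferin-H (=KM), 25mM KPO4; cpd 10 min 37C; NADPH regen, 60 min 37C; stop/detect with P450 Glo-Buffer 20 min; luminescence. Norm. to 57uM sulphaphenazole as full inhibition.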
# [13] = target: Cytochrome P450 2D6 (Homo sapiens) (UniProt P10635); assay: qHTS Assay for Inhibitors and Substrates of Cytochrome P450 2D6 (AID 891); details: recombinant CYP2D6, luciferin-ME EGE luminescence; series mostly up to 57.1 µM; also: potency is read from the fitted curve at half-maximal effect; nearly all actives have a fitted effect of over 60% in size
# Method in brief: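 Human CYP2D6 (5 nM) with 30 uM Luciferin-ME EGE (at Km) in 100 mM KPO4, compound preincubated 10 min, then NADPH regeneration system for 60 min at room temperature. Luciferin read by luminescence; normalized to 1.43 uM quinidine.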
# [14] = target: Cytochrome P450 2C19 (Homo sapiens) (UniProt P33261); assay: qHTS Assay for Inhibitors and Substrates of Cytochrome P450 2C19 (AID 899); details: recombinant CYP2C19, luciferin-H EGE luminescence; series mostly up to 57.1 µM; also: potency is read from the fitted curve at half-maximal effect; nearly all actives have a fitted effect of over 60% in size
# Method in brief: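 Luminescent read-out of luciferin formed from Luciferin-H EGE (10uM, equal to KM). Enzyme 5nM in 50mM KPO4; compound added, 10 min at 37C, then NADPH regenerating system for 60 min at 37C. Full inhibition defined by 57uM ketoconazole.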
# [15] = target: Dual specificity protein kinase CLK4 (Homo sapiens) (UniProt Q9HAZ1); assay: qHTS Assay for Inhibitors of CDC-like Kinase 4 (ADP-FP Assay) (AID 1795); details: Transcreener ADP fluorescence polarization; series mostly up to 50 µM;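 also: recombinant human CLK4 phosphorylating RS repeat peptide at 1 µM ATP; % is scaled to controls: 0 for no effect and ±100 for the full control effect; nearly all actives have a fitted effect of over 60% in size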
# Method in brief: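 Recombinant Clk4 (6.25 nM) phosphorylated 100 uM RS repeat peptide with 1 uM ATP in 25 mM Tris pH 7.5, 10 mM MgCl2, 0.5 mM EGTA, 2.5 mM DTT, 0.01% Triton X-100 for 1 h. ADP was detected by Transcreener ADP2 competitive fluorescence polarization after 30 min at room temperature.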
# Glucocorticoid receptor (Homo sapiens), sequence (P04150 whole entry, looked up, the tested form may be a part): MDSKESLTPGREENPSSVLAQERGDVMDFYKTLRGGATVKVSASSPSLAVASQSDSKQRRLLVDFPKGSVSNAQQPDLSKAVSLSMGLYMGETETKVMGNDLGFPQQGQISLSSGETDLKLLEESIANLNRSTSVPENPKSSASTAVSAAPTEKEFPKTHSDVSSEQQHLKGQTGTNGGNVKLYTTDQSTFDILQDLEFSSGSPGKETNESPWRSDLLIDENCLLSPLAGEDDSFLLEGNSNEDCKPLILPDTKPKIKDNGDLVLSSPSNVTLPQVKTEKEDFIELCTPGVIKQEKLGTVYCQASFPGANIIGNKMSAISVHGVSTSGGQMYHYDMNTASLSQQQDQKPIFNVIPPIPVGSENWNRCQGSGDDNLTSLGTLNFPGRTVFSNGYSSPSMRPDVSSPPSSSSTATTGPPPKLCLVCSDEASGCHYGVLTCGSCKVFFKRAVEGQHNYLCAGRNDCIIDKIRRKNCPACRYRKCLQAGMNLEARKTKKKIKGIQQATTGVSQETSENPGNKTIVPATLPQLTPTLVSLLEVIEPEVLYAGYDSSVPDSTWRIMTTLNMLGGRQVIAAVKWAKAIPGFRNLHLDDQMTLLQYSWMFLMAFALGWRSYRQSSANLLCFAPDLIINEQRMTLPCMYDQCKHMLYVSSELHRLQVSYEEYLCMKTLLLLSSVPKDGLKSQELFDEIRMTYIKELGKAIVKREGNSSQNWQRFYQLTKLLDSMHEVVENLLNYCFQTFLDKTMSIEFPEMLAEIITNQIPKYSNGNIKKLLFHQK
# Cytochrome P450 2C19 (Homo sapiens), sequence (P33261 whole entry, looked up): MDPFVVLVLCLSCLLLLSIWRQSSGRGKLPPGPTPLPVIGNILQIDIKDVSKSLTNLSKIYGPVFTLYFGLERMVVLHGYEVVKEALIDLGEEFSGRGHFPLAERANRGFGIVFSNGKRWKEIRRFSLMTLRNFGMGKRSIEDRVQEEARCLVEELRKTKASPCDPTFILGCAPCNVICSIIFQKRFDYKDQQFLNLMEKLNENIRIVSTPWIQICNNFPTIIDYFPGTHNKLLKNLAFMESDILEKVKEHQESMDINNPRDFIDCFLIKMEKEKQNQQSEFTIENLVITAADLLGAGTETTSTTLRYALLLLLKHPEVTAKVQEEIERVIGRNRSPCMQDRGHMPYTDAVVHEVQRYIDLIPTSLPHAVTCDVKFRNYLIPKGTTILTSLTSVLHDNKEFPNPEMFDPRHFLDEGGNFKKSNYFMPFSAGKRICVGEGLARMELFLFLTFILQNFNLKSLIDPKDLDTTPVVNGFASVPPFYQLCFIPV
# Dual specificity protein kinase CLK4 (Homo sapiens), sequence (Q9HAZ1 whole entry, looked up): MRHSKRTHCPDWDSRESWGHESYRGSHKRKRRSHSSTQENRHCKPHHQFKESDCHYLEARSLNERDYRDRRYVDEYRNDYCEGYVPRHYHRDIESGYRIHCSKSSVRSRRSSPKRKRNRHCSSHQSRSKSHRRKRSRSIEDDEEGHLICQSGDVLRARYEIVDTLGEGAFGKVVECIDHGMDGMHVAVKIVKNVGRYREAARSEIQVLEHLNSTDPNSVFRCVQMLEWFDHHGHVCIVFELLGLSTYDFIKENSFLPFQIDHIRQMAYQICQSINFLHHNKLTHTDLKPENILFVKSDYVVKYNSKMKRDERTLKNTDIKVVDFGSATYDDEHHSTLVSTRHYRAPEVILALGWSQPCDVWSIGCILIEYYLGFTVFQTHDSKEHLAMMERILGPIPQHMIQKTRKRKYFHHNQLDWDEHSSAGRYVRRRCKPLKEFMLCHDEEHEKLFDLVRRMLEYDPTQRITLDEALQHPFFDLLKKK
# Ubiquitin carboxyl-terminal hydrolase 1 (Homo sapiens), sequence (O94782 whole entry, looked up): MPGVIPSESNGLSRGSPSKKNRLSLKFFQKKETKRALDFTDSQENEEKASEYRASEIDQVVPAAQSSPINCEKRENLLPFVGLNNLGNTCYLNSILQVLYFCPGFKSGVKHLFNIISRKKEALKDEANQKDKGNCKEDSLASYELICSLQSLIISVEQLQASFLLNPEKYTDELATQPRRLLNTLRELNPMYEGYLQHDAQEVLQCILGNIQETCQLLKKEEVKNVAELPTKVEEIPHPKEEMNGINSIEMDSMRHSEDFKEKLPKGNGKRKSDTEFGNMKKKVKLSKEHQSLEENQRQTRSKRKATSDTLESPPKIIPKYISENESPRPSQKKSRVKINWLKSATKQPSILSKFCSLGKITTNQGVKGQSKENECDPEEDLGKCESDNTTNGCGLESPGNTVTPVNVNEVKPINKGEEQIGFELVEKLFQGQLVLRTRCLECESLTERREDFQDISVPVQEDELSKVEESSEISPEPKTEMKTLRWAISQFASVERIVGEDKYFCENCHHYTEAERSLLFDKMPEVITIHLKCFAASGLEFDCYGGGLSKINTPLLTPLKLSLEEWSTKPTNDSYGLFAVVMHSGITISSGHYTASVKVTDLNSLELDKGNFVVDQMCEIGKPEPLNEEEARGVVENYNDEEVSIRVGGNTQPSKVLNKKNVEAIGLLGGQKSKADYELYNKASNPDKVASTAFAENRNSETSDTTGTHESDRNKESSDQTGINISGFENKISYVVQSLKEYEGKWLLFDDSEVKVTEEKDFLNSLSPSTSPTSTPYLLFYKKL
# Cytochrome P450 2C9 (Homo sapiens), sequence (P11712 whole entry, looked up): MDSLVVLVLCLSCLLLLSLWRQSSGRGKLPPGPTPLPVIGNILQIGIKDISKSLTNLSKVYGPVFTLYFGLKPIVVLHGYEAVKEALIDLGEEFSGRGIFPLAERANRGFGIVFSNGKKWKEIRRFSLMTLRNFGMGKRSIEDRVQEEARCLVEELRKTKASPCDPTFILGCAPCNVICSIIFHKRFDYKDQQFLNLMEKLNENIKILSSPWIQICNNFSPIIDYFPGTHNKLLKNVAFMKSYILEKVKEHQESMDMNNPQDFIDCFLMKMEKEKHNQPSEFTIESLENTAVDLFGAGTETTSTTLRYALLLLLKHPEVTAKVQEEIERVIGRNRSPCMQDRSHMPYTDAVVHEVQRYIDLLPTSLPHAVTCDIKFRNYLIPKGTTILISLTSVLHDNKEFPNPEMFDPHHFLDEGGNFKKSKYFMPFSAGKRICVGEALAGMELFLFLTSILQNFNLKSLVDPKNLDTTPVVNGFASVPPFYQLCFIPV
# Cytochrome P450 2D6 (Homo sapiens), sequence (P10635 whole entry, looked up): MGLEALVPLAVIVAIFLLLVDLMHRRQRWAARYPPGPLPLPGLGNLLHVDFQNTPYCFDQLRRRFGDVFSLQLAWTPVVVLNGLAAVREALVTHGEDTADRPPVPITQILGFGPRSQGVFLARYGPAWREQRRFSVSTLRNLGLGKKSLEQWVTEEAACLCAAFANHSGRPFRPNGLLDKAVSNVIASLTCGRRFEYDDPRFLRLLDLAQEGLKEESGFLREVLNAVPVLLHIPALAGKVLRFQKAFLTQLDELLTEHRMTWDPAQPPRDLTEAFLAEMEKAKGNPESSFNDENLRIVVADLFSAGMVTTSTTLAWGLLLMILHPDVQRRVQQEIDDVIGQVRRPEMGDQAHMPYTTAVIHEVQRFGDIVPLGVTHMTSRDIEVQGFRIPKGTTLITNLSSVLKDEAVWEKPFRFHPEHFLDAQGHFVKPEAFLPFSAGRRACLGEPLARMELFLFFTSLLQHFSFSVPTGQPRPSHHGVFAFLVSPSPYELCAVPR
# 3',5'-cyclic-AMP phosphodiesterase 4B (Homo sapiens), sequence (Q07343 whole entry, looked up): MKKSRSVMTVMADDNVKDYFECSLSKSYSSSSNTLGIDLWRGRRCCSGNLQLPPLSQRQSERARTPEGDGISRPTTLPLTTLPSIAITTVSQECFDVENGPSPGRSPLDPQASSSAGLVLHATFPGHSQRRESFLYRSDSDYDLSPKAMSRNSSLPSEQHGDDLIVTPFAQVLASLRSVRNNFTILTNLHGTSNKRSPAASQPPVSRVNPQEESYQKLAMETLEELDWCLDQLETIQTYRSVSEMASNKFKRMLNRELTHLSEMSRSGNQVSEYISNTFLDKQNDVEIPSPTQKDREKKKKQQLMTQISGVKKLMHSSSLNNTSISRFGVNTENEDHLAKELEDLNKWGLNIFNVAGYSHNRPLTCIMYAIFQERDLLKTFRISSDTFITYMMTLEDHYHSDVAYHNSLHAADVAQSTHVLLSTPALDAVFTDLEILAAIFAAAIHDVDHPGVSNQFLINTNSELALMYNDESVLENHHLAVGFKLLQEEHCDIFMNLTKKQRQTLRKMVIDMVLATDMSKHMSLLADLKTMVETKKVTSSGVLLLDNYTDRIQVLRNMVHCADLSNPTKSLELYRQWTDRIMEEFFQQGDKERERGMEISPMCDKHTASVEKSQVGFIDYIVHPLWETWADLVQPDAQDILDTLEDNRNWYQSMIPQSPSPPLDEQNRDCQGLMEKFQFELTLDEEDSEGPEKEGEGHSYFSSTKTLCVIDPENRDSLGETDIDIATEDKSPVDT
# Lysosomal acid glucosylceramidase (Homo sapiens), sequence (P04062 whole entry, looked up): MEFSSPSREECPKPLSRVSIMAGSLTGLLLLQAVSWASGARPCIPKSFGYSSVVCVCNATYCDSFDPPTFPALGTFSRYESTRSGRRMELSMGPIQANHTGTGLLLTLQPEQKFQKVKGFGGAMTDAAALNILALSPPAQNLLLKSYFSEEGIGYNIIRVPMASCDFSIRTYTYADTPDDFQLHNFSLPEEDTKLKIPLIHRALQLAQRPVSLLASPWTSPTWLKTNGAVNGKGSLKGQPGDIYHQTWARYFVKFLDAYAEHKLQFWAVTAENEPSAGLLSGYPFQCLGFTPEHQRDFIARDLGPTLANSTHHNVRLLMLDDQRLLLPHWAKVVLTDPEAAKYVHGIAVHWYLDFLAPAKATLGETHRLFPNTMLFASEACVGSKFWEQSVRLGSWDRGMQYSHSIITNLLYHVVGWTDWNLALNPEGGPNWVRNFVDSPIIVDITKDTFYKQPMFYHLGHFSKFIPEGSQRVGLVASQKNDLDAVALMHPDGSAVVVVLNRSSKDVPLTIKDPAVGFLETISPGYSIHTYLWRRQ
smiles,measurement,setting,value
CC(=O)NCCNc1nc(-c2cccc(C#N)c2)nc2ccccc12,Potency,[1],> 11.4 µM
same,"activity change, negative = inhibition",[2],2.77%
same,"activity change, negative = inhibition",[3],12.4%
same,outcome,[4],inactive
same,Potency,[5],> 46 µM
same,Potency,[6],> 46 µM
same,Potency,[7],inactive
same,Potency,[8],inactive
same,Potency,[9],28.2 µM (active)
same,Potency,[10],inactive
C=CC(=C)CCC=C(C)C,Potency,[11],> 92 µM
COc1ccc(CNc2cc(-c3cccc(NS(C)(=O)=O)c3)ncn2)c(OC)c1,"activity change, negative = inhibition",[12],30.9% [at 2.29 µM]
COc1ccc2[nH]cc(CCNc3ncncc3-c3ccccc3C)c2c1,Potency,[13],1.26 µM (active)
same,Potency,[14],0.0501 µM (active)
COc1ccc2[nH]cc(CCNc3cc(-c4ccccc4OC)ncn3)c2c1,Potency,[14],3.16 µM (active)
COc1ccccc1CNc1nc(-c2ccoc2)nc2ccccc12,Potency,[15],inactive
